Assay outcomes: PubChem BioAssay, National Center for Advancing Translational Sciences (NCATS)
This excerpt belongs to a sample that is enriched for hits.
KDM5B inh = blocks human KDM5B histone demethylase activity; AID 1347165; Q9UGL1; Potency, µM (series often up to 57.7 µM), hits mostly inhibitors; KDM5B demethylase, FDH-coupled NADH fluorescence (FDH is formaldehyde dehydrogenase); 2.6% of 220,000 active; active = well fitted inhibition curve with a large enough effect; note: 0% is about no effect; nearly all actives have a fitted effect of over 70% in size
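qHTS format, multiple compound concentrations. Buffer 50 mM HEPES pH 7.5/0.01% Tween-20; 200 nM KDM5BΔAP final; 10 min compound preincubation; substrate-mix levels 12.5 µM peptide, 25 µM α-KG, 0.25 mM NAD⁺; 30 min RT; ΔRFU.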
Numbers without * were called inactive; i = inactive. Potency is the fitted concentration of half-maximal effect.

SMILES	KDM5B inh
COc1ccc(C(=O)CCC(=O)OCC(=O)c2ccc3c(c2)OCCO3)cc1	i
C=CCNC(=S)NC(C)c1ccccc1 (centres undefined)	i
Cc1nn2c(NCCN(C)C)cc(C(C)C)nc2c1-c1ccccc1	i
N#Cc1cccc(C(=O)NCCSC(F)(F)F)c1	i
COCCN1C(=O)c2ccccc2C(C(=O)Nc2ccc(NC(C)=O)cc2)C12CCCCC2 (centres undefined)	i
CCNc1c(NS(=O)(=O)c2ccc(F)c(F)c2)c(=O)oc2ccccc12	i
COCCCNc1ncnc2onc(-c3ccc(F)cc3)c12	i
Cc1ccc(NC(=O)C(C)Sc2ccc(C(F)(F)F)cn2)cc1 (centres undefined)	i
COc1ccc(C=O)cc1OCc1ccc(F)cc1Cl	i
CC(Sc1n[nH]c(-c2ccccc2)n1)c1nc(C(C)(C)C)no1 (centres undefined)	i
Fc1ccc(-c2[nH]ncc2CNCc2cccc(Cn3cccn3)c2)cc1	i
Cc1ccc(N/N=C/c2ccc(Br)cc2)cc1Cl	i
COc1ccc(NC(=O)N2C[C@@H]3C[C@H](C2)c2ccc(NC(=O)Nc4cccc(C#N)c4)c(=O)n2C3)cc1	28.2µM*
COCCNc1ccc2nnc(-c3ccc(OC)cn3)n2n1	39.8µM*
COc1ccc(CNC(=O)Cc2c(C)c3cc(Cl)c(O)cc3oc2=O)cc1	i
CCC(Oc1ccccc1F)C(=O)Nc1c(Cl)cccc1Cl (centres undefined)	i
Cc1cccnc1C(=O)N[C@@H]1CN(Cc2ccccc2)C[C@H]1CN(C)C	i
O=C(Nc1ccon1)c1cnc2n[nH]c(-c3ccccc3)c2n1	i
Cc1ccc(-n2cccc2C=O)c(C)c1	i
Cc1ccc(-c2ccc3nnc(CNC(=O)c4ccc(F)cc4)n3n2)cc1	25.1µM*
COc1ccc(NC(=O)N2C[C@@H]3C[C@H](C2)c2ccc(NC(=O)c4ccccc4)c(=O)n2C3)cc1	i
O=c1c2nc(-c3cccc(O)c3)ccc2ncn1Cc1ccccn1	i
CSCC(=O)Nc1ccc2n(c1=O)C[C@H]1C[C@@H]2CN(C(=O)c2ccc(-c3ccccc3)cc2)C1	i
Cc1ccc(/C=C/C(=O)OC(C)C(=O)C23CC4CC(CC(C4)C2)C3)o1 (centres undefined)	i
COc1cccc(NC(=O)Cn2c(N3CCc4ccccc4C3)nc(C)cc2=O)c1	11.2µM*
SMILES	KDM5B inh
Cc1c(C(=O)O)sc2ncnc(NCC3(O)CCCCC3)c12	20µM*
COC[C@@H]1CN(C(=O)CN2CCOCC2)C[C@H]1c1ccncc1	i
COc1ccc(OC)c(CN2CCNc3cc(-c4ccccc4)ncc3C2)c1	i
Cc1cc(C(=O)NCc2ccc3c(c2)OCO3)c(C)o1	i
FC(F)Oc1ccc(NC(=S)NCCc2ccccc2)cc1	i
COc1cc(C(=O)Nc2ccc3oc(-c4ccccc4F)cc(=O)c3c2)cc(OC)c1OC	i
CC(=O)N1C[C@@H](CN(C)C)[C@H](NC(=O)c2ccccc2OC(F)(F)F)C1	i
COc1ccc(-c2ccc3ncc(Nc4ccccc4OC)n3n2)cn1	i
CSc1ccccc1NC(=O)CN(C)C(=O)c1cc(S(=O)(=O)N2CCOCC2)ccc1Cl	i
CCn1cc(-c2cc(C(=O)N3CCCCCC3)c3cccc(C)c3n2)cn1	31.6µM*
COc1cccc(C(=O)Nc2ccccc2-c2nnc(-c3cccc(OC)c3)o2)c1	i
O=C1NCc2ccccc2CC12CCCN(Cc1ccc(O)cc1)C2 (centres undefined)	i
O=C(Nc1ccccc1)c1cc(-c2ccco2)nc2ccccc12	i
CC(C)NC(=O)N1CCOc2ccc(CCC(=O)NCCCN3CCOCC3)cc2C1	i
COc1cccc(CN2CCC3(CC2)CN(c2ccncn2)CC3CO)c1OC (centres undefined)	i
O=C1Nc2ccc(-c3ccco3)cc2C(=O)N2CCN(C(=O)NC3CCCCC3)C[C@H]12	28.2µM*
CN1Cc2c(cc(N3CCOCC3)nc2-c2cccc(N[S+](C)(=O)[O-])c2)C1=O	35.5µM*
COc1ccc(F)cc1-c1cccc(C(=O)O)c1	i
CN1C(=O)c2cccn2CC1CNC(=O)c1n[nH]c(=O)c2ccccc12 (centres undefined)	i
O=C(NCc1ccccc1)c1cc2n(n1)CC(c1ccc(Cl)cc1)OC2 (centres undefined)	i
CC(C)C1=C(O)C2(CC2c2ccc(-c3ccccc3)cc2)C(C)CC1 (centres undefined)	i
CC(=O)N1CCN(C(=O)c2cc(-c3ccc(F)cc3)nc3ccccc23)CC1	i
COC(=O)CCn1c(SC(C)C(=O)c2ccccc2)nc2ccccc2c1=O (centres undefined)	i
O=C(Cc1c[nH]c2ccccc12)NCC(=O)N1CCCCCNC(=O)CC1c1ccccc1 (centres undefined)	i
CN1CCN(c2nccc3c(=O)cc(N(C)C4CCOCC4)oc23)CC1	39.8µM*
SMILES	KDM5B inh
COc1cccc(NC(=O)C(=O)NCCc2sc(-c3ccc(Cl)cc3)nc2C)c1	i
COc1cccc(CC(=O)NC(c2cccs2)C2CCCC2)c1 (centres undefined)	i
Cc1noc(C)c1-c1cc2c(cc(C)n2C)c(Nc2ccncn2)n1	i
O=C(Nc1ccccc1)N[C@H]1C[C@H]2C(=O)NC[C@@H](CCC(=O)N3CCN(c4ccccn4)CC3)N2C1	25.1µM*
COC(=O)C(CC(C)C)NC(=O)CC(c1ccccc1)c1ccccc1 (centres undefined)	i
CC(C)(C)c1ccc(NC(=O)CCc2c[nH]c3ccccc23)cc1	i
COc1ccc(CCC(=O)N2CCC[C@H]2c2nc(-c3ccc(OC)cc3)no2)cc1	i
O=C(c1cc(-c2ccc(Cl)cc2Cl)on1)N1CCCC1	i
N#Cc1cccc(C(=O)c2ccc3c(c2)OCCO3)c1	i
O=C(O)c1cccc(C(=O)N2C[C@@H]3C[C@H](C2)c2ccc(NC(=O)c4ccco4)c(=O)n2C3)c1	i
CCCCCCCNCCCCCCC	i
c1ccc(CCCNc2nccc(-c3ccccn3)n2)nc1	28.2µM*
COc1ccc(-c2cnc([C@@H]3COCCN3C3CCCCC3)[nH]2)cc1	i
O=C(NCc1cccnc1)c1ccc2ccccc2n1	i
O=C(Nc1ccccn1)c1ccc(C2SCCCS2)cc1	i
Fc1ccc(NC(=S)NCCCc2ccccc2)cc1	i
Cc1ccc(-n2nnnc2SCc2ncc(-c3ccccc3)o2)c(C)c1	i
Cc1sc2ncn(CCC(=O)NCc3ccccc3CN(C)C)c(=O)c2c1C	i
CC(C)(O)C#Cc1ccccc1C(=O)NC(CSCc1ccccc1)C(=O)O (centres undefined)	i
COc1ccc([C@@H](NC(=O)c2ccc3cccc(F)c3n2)C2CC(O)C2)cn1 (some centres undefined)	22.4µM*
c1cc(-c2ccnc3nc(CCC4CCCC4)nn23)ccn1	28.2µM*
O=C(COC(=O)c1ccc2c(c1)NC(=O)CS2)Nc1cccc(Cl)c1	i
O=C(N/N=C/C1CC=CCC1)C1CC1c1ccccc1 (centres undefined)	i
COc1cc(C=O)cc(Br)c1OC(=O)c1ccc(C)cc1	i
CCCn1nc(C(=O)Nc2ccc(OCC(=O)N(C)C)cc2)c2ccccc2c1=O	i
Cc1ccsc1-c1[nH]nc2ncc(-c3ccc(F)cc3)nc12	i
Fc1ccc(N2CCN(c3cnc4ccccc4n3)CC2)cc1	i
COc1ccccc1CC(=O)N1CCc2c(nc3cc[nH]n3c2=O)C1	28.2µM*
